{"source": "PubChem BioAssay AID2783", "about": "(National Center for Advancing Translational Sciences (NCATS), 2010)", "target": "Histone-lysine N-methyltransferase 2A (Homo sapiens) (UniProt Q03164)", "sequence (Q03164 whole entry, looked up)": "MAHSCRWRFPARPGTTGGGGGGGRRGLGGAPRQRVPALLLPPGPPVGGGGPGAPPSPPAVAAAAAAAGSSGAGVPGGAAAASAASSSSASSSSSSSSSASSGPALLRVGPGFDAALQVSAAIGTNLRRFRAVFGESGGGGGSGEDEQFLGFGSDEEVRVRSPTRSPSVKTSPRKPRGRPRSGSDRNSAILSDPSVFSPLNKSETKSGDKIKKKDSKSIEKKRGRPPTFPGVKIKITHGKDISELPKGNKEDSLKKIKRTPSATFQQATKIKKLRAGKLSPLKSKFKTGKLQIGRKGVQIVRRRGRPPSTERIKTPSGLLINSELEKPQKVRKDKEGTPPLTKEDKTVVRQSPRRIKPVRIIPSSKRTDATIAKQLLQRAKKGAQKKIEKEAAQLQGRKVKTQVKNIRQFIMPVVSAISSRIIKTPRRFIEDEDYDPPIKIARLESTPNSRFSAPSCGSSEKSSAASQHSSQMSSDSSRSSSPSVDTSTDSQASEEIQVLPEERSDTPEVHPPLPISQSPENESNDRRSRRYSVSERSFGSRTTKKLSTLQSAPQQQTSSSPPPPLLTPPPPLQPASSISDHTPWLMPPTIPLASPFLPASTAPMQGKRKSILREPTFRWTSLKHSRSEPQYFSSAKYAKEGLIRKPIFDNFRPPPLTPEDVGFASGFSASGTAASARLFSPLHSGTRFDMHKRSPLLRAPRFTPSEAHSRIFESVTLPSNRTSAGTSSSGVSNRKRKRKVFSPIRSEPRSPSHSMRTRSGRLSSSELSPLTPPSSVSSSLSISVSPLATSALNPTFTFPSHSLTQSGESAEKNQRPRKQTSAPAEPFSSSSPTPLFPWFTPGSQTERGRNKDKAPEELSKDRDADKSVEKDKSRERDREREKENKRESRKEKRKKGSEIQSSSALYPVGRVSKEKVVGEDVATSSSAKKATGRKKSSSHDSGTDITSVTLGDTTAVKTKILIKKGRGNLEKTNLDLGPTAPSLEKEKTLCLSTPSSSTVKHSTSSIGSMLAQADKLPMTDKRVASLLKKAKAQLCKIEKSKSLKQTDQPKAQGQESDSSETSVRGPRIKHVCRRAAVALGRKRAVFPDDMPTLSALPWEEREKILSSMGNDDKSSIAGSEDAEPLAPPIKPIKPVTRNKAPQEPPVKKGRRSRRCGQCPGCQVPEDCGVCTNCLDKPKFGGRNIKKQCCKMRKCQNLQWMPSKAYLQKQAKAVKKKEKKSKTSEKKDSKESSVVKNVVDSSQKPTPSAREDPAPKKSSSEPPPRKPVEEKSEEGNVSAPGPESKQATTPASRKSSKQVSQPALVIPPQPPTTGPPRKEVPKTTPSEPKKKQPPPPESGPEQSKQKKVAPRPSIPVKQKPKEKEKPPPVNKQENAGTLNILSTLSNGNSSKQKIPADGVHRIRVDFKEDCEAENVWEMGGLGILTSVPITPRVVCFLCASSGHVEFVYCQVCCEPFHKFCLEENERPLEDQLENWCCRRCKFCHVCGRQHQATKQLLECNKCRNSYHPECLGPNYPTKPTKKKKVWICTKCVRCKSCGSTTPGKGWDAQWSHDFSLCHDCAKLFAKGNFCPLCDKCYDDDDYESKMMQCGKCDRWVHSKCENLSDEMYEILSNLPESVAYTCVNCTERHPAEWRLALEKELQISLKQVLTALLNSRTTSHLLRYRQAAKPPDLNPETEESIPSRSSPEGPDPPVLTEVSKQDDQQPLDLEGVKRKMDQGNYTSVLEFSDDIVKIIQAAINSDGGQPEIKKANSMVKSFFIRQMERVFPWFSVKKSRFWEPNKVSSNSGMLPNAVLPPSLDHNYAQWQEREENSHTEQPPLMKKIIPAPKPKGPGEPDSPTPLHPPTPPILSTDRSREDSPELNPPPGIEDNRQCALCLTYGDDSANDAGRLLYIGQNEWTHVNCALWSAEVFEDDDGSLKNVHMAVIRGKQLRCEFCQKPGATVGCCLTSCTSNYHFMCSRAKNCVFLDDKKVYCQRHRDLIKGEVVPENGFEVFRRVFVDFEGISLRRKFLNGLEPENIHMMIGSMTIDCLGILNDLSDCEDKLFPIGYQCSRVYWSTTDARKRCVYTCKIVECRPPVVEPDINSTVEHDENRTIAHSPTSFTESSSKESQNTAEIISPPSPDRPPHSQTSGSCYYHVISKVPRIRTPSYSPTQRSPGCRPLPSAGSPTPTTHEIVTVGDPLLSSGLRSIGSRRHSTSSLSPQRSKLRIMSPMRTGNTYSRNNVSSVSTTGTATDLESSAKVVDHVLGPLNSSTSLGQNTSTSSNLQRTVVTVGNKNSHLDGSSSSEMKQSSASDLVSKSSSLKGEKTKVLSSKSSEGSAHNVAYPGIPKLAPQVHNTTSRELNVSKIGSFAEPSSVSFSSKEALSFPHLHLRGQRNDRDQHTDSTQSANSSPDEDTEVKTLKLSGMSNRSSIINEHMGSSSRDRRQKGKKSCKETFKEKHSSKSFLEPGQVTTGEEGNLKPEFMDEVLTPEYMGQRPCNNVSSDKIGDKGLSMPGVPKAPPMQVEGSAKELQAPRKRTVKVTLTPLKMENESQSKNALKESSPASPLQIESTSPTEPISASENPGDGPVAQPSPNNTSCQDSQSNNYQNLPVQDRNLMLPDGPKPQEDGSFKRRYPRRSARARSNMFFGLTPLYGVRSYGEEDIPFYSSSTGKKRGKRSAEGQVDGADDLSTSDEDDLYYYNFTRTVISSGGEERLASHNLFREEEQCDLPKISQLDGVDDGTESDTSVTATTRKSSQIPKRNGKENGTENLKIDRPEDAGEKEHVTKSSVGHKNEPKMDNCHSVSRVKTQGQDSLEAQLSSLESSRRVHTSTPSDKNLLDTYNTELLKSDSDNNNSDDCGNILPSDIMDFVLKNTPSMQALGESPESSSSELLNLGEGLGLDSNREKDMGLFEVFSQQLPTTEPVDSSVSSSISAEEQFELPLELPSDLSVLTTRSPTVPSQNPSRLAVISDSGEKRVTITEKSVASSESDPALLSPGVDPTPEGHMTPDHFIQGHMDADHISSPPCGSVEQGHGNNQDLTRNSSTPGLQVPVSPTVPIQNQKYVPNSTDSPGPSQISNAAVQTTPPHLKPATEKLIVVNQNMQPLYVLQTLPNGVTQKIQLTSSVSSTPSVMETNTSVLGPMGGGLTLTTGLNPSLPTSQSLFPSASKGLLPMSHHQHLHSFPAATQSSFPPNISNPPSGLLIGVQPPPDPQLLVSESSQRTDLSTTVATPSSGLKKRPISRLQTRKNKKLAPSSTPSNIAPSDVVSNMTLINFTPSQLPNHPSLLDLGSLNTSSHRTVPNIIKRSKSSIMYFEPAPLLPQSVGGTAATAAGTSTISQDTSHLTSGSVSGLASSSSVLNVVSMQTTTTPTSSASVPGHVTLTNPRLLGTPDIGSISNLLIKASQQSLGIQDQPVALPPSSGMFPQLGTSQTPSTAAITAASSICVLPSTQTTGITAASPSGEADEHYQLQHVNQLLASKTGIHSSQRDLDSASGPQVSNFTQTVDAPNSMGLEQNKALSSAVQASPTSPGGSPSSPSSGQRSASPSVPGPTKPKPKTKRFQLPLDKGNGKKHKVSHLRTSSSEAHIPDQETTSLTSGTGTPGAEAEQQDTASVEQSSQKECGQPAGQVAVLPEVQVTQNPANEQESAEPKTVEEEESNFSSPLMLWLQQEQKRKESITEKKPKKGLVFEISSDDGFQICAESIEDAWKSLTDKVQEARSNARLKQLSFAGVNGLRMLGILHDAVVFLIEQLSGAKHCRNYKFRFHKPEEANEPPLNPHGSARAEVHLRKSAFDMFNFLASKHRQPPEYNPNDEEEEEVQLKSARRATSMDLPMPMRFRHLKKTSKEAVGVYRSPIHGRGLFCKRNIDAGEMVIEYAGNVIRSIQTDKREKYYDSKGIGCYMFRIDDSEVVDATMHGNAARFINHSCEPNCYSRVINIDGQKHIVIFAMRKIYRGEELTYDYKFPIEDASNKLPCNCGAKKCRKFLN", "test": "Confirmation of Inhibitors Targeting the Menin-MLL Interaction in MLL Related Leukemias: Competition With Fluorescein Labeled MLL-derived Peptide", "conditions": "Fluorescence polarization, fluorescein-MLL peptide displacement from menin", "excerpt": "qHTS Assay for Inhibitors Targeting the Menin-MLL Interaction in MLL Related Leukemias\nNIH Chemical Genomics Center [NCGC]\nNIH Molecular Libraries Probe Centers Network [MLPCN]\nAssay Submitter (PI): Jolanta Grembecka, Tomasz Cierpicki, University of Virginia\nTranslocations of the MLL (Mixed Lineage Leukemia) gene are frequently found in human leukemias affecting both children and adults. Fusion of MLL to one of more than 60 genes results in generation of oncogenic proteins upregulating Hox genes, which are vital to blood cell development. Patients harboring fusion of the MLL gene suffer from aggressive leukemias and respond poorly to available therapies. All of the oncogenic fusion proteins have a preserved N-terminal fragment of MLL that has been identified to interact with menin. It has been recently discovered that association with menin is critical to the leukemogenic activity of the MLL fusion oncoproteins. Selective targeting of the menin-MLL interaction could provide an attractive therapeutic approach to develop novel drugs for MLL-related leukemias. Small molecules blocking the menin-MLL interaction should reverse the oncogenic potential of MLL fusion proteins.\nWe have developed and optimized a fluorescence polarization-based assay for the identification of Menin-MLL inhibitors. […]\n5. Read fluorescence polarization for each label using the PerkinElmer Envision. […]", "note": "Records with an inconclusive call do not appear. The source made the active and inactive calls. Calls follow the shape of the dose curve; as a rule, active = well fitted inhibition curve with a large enough effect in the polarisation, with a control signal flat (not every such curve was filed as active); inconclusive = small, poorly fitted or top-dose-only effect, or effect the other way, or a change in a side signal; inactive = no such curve, though single readings can be large or run the other way; the % refers to the polarisation. Potency is read from the fitted curve at half-maximal effect."}
{"compound": "c1cc2cc(c1)C[n+]1ccc(c3ccccc31)NCc1ccc(cc1)CNc1cc[n+](c3ccccc13)C2", "values": [{"measurement": "Potency", "result": "126 µM (active)"}]}
